Assay results published in the supplement of paper PMC6555819.

Assays:
Assay in all cases: PBM binding z-score (relative to random genomic background probes); higher = stronger binding; sequences stand for … in GC…GCGATTGACAGCGTAGAATGAAGG
[1] = test system: FXR:RXRa (NR concentration 270 nM, RXRa partner concentration 90 nM)
Procedure, shortened: (§1)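 On custom Agilent 4×180K arrays, double-stranded probes with 34-nt variable regions carried direct-repeat seeds, single-nucleotide variants, half-site ablations or random human genomic background. Ligand-free nuclear receptor dimers were applied for 1 h, and binding was read with antibodies against each partner (one per run). Binding z-scores come from regression-normalized fluorescence, with the random background probes as reference.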

[2] = test system: LXRa:RXRa (NR concentration 270 nM, RXRa partner concentration 90 nM)
Procedure, shortened: as §1

[3] = test system: LXRa homodimer (NR concentration 270 nM)
Procedure, shortened: as §1

[4] = test system: LXRb:RXRa (NR concentration 270 nM, RXRa partner concentration 90 nM)
Procedure, shortened: as §1

[5] = test system: LXRb homodimer (NR concentration 270 nM)
Procedure, shortened: as §1

[6] = test system: PPARa:RXRa (NR concentration 270 nM, RXRa partner concentration 90 nM)
Procedure, shortened: as §1

[7] = test system: PPARg:RXRa (NR concentration 180 nM, RXRa partner concentration 90 nM)
Procedure, shortened: as §1

[8] = test system: PPARg:RXRa 270nM:90nM, anti-RXR (NR concentration 270 nM, RXRa partner concentration 90 nM)
Procedure, shortened: as §1

[9] = test system: PPARg:RXRa 30nM:10nM, anti-RXR (NR concentration 30 nM, RXRa partner concentration 10 nM)
Procedure, shortened: as §1

[10] = test system: PPARg:RXRa 90nM:30nM, anti-RXR (NR concentration 90 nM, RXRa partner concentration 30 nM)
Procedure, shortened: as §1

[11] = test system: PPARg:RXRa DBDmut IVT, anti-RXR (DBD mutation: RXRa K156A/R161A, NR concentration 270 nM, RXRa partner concentration 90 nM)
Procedure, shortened: as §1

[12] = test system: PPARg:RXRa IVT, anti-PPARg (NR concentration 270 nM, RXRa partner concentration 90 nM)
Procedure, shortened: as §1

[13] = test system: PPARg DBDmut:RXRa IVT, anti-PPARg (DBD mutation: PPARg1 K132A/R137A, NR concentration 270 nM, RXRa partner concentration 90 nM)
Procedure, shortened: as §1

[14] = test system: PPARg DBDmut IVT, anti-PPARg (DBD mutation: PPARg1 K132A/R137A, NR concentration 270 nM)
Procedure, shortened: as §1

[15] = test system: PPARg homodimer (NR concentration 180 nM)
Procedure, shortened: as §1

[16] = test system: PXR:RXRa (NR concentration 270 nM, RXRa partner concentration 90 nM)
Procedure, shortened: as §1

[17] = test system: PXR homodimer (NR concentration 270 nM)
Procedure, shortened: as §1

[18] = test system: RARa:RXR (NR concentration 270 nM, RXRa partner concentration 90 nM)
Procedure, shortened: as §1

[19] = test system: RARa homodimer (NR concentration 270 nM)
Procedure, shortened: as §1

[20] = test system: RARb:RXRa (NR concentration 270 nM, RXRa partner concentration 90 nM)
Procedure, shortened: as §1

Sequence | PBM binding z-score [1] | PBM binding z-score [2] | PBM binding z-score [3] | PBM binding z-score [4] | PBM binding z-score [5] | PBM binding z-score [6] | PBM binding z-score [7] | PBM binding z-score [8] | PBM binding z-score [9] | PBM binding z-score [10] | PBM binding z-score [11] | PBM binding z-score [12] | PBM binding z-score [13] | PBM binding z-score [14] | PBM binding z-score [15] | PBM binding z-score [16] | PBM binding z-score [17] | PBM binding z-score [18] | PBM binding z-score [19] | PBM binding z-score [20]
GATACAGGGTCAGCTAGAGGACAGAGTATGGAAA | 4.89 | 3.3 | -0.154 | 2.61 | -0.241 | 4.58 | 3.93 | 3.23 | 1.06 | 2.12 | 1.12 | 2.33 | 0.573 | 0.147 | 2.5 | 3.17 | 0.27 | 4.99 | 0.599 | 4.34
ATCGAAAGGTCGAGGTGATTATAGAGAAAGGGAA | 4.57 | 3.62 | 0.192 | 2.64 | 0.41 | 4.56 | 3.24 | 3.59 | 1.31 | 2.75 | 0.469 | 2.16 | 1.08 | 1.21 | 1.85 | 2.51 | 0.0251 | 3 | 0.473 | 4.2
TAGCCTAGGTCATTGGGCAAGTATAGTACGCATC | 4.44 | 3.37 | 0.712 | 2.16 | 0.361 | 3.46 | 2.93 | 3.07 | 0.725 | 1.95 | 1.66 | 3.17 | 0.399 | -0.561 | 1.19 | 1.64 | -0.337 | 2.38 | -0.275 | 3.66
CGTCCTAGGTCAAAGGTCAGTGAAGAGATGACGG | 7.08 | 5.88 | 2.24 | 5.52 | 0.881 | 6.8 | 11 | 9.26 | 9.03 | 10.2 | 4.39 | 5.93 | 0.538 | 0.49 | 3.9 | 6.08 | 0.262 | 7.96 | 1.07 | 5.64
CCTACTGGGCCACCAGGTCATTGATATCAACGTT | 1.25 | 1.07 | 0.943 | 1.56 | -0.0133 | 3.16 | 4.32 | 4.3 | 1.41 | 3.26 | 4.8 | 6.19 | -0.327 | -0.298 | 1.02 | 1.73 | 0.656 | 1.75 | 0.342 | 1.98
TGTCAAAATTCAAAGGTAACGTAAGTATCCACAC | 0.567 | 0.663 | -0.00824 | 0.809 | 0.161 | 1.13 | 0.99 | 1.47 | 0.972 | 1.39 | -0.0151 | 1.31 | 0.599 | 1.21 | 0.821 | 0.362 | 0.426 | 1.04 | 0.683 | 0.953
CTCGAAAGGTCGTGCTCAGGTTAGTATACCAAAC | 5.58 | 4.22 | 0.511 | 3.78 | 0.719 | 5.12 | 2.57 | 3.75 | 0.966 | 2.37 | 0.848 | 1.77 | 0.0664 | 0.423 | 2.46 | 3.94 | 0.392 | 4.55 | 0.346 | 4.09
GCAGACAGGTGAAACGCAAGTAACTCAGGGTGGC | -0.454 | -0.128 | -0.469 | -0.359 | -0.954 | 0.613 | 0.63 | -0.0352 | -0.456 | -0.429 | 0.725 | 0.495 | -0.728 | -0.714 | -0.578 | -0.359 | -0.754 | -0.0735 | -0.461 | 0.562
TAGCCTAGGTCGTGCGGGCCAGTATAGTGTCGGC | -0.111 | -0.0321 | -0.956 | -0.439 | -0.768 | 0.275 | -0.525 | -0.186 | -0.812 | -0.477 | -0.622 | 0.425 | -0.497 | -1.13 | -1.3 | -0.419 | -0.881 | -0.166 | -1.19 | 0.97
GATACAGGGTCAAGACCAGAGTACGCGTATTGAT | 6.27 | 3.79 | 0.0908 | 3.63 | 0.0748 | 5.37 | 5.25 | 4.91 | 1.75 | 3.56 | 1.96 | 3.52 | 1.38 | 0.619 | 1.49 | 3.34 | 0.195 | 3.93 | 0.851 | 4.28
AATGCAGGGTCACTAGGCCAGAGTAGGTACGAAT | 6.22 | 4.62 | 0.0121 | 3.54 | 0.179 | 5.78 | 7.48 | 6.77 | 3.41 | 5.76 | 4.1 | 5.62 | 1.45 | 0.273 | 2.1 | 3.26 | 0.127 | 4.25 | 0.109 | 4.13
ACAGACAGGTGATCAAGGTAACTCAGGCTATCAT | 0.0446 | -0.068 | -0.091 | -0.153 | -0.411 | -0.038 | 0.479 | -0.0434 | -0.141 | -0.12 | 0.0346 | 0.406 | -0.281 | 0.238 | 0.161 | -0.179 | 0.0426 | 0.35 | 0.298 | 0.165
ATATCTAGGTAACAAGTTCAGTGAAAGAGAGGAC | 0.903 | 1.07 | 0.574 | 0.857 | 0.917 | 3.32 | 5.22 | 4.43 | 2.41 | 4.16 | 6.96 | 6.85 | 2.71 | 2.4 | 1.51 | 1.64 | 1.49 | 0.979 | 1.72 | 1.58
GCTTGTACATCAAGGTTAAGAAAGACTAAGCTAA | 0.247 | 0.691 | -0.229 | 0.559 | -0.133 | 0.96 | 0.118 | 0.299 | -0.184 | 0.084 | -0.0633 | 0.772 | 0.219 | -0.0385 | 0.116 | 0.266 | -0.152 | 0.856 | 0.262 | 0.882
CCTCGGAGGACAACAGTAGGTCAGAGCTGCCAGA | 0.249 | 0.959 | 1.04 | 0.175 | -0.765 | 1.37 | 0.475 | 0.552 | -0.754 | 0.0572 | 1.42 | 2.02 | -1.19 | -2.12 | 0.785 | 0.462 | -0.203 | 0.798 | -0.275 | 2.05
